Reference: the supplement of paper PMC6555819

How the values were obtained:
Experiment in all cases: PBM binding z-score (relative to random genomic background probes); higher = stronger binding; sequences stand for … in GC…GCGATTGACAGCGTAGAATGAAGG
[1] = test system: FXR:RXRa (NR concentration 270 nM, RXRa partner concentration 90 nM)
Procedure, shortened: (§1)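 For binding z-scores, the reference was random background probes on custom Agilent 4×180K protein-binding microarrays. These arrays were incubated 1 h with ligand-free nuclear receptor dimers in PBS pH 7.4, 2% milk, 0.02% Triton X-100, 1 mM DTT, 0.2 mg/mL BSA and 0.4 mg/ml salmon testes DNA. Fluorescence was scanned after antibody detection of each partner (one per run) and regression-normalized.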

[2] = test system: LXRa:RXRa (NR concentration 270 nM, RXRa partner concentration 90 nM)
Procedure, shortened: as §1

[3] = test system: LXRa homodimer (NR concentration 270 nM)
Procedure, shortened: as §1

[4] = test system: LXRb:RXRa (NR concentration 270 nM, RXRa partner concentration 90 nM)
Procedure, shortened: as §1

[5] = test system: LXRb homodimer (NR concentration 270 nM)
Procedure, shortened: as §1

[6] = test system: PPARa:RXRa (NR concentration 270 nM, RXRa partner concentration 90 nM)
Procedure, shortened: as §1

[7] = test system: PPARg:RXRa (NR concentration 180 nM, RXRa partner concentration 90 nM)
Procedure, shortened: as §1

[8] = test system: PPARg:RXRa 270nM:90nM, anti-RXR (NR concentration 270 nM, RXRa partner concentration 90 nM)
Procedure, shortened: as §1

[9] = test system: PPARg:RXRa 30nM:10nM, anti-RXR (NR concentration 30 nM, RXRa partner concentration 10 nM)
Procedure, shortened: as §1

[10] = test system: PPARg:RXRa 90nM:30nM, anti-RXR (NR concentration 90 nM, RXRa partner concentration 30 nM)
Procedure, shortened: as §1

[11] = test system: PPARg:RXRa DBDmut IVT, anti-RXR (DBD mutation: RXRa K156A/R161A, NR concentration 270 nM, RXRa partner concentration 90 nM)
Procedure, shortened: as §1

[12] = test system: PPARg:RXRa IVT, anti-PPARg (NR concentration 270 nM, RXRa partner concentration 90 nM)
Procedure, shortened: as §1

[13] = test system: PPARg DBDmut:RXRa IVT, anti-PPARg (DBD mutation: PPARg1 K132A/R137A, NR concentration 270 nM, RXRa partner concentration 90 nM)
Procedure, shortened: as §1

[14] = test system: PPARg DBDmut IVT, anti-PPARg (DBD mutation: PPARg1 K132A/R137A, NR concentration 270 nM)
Procedure, shortened: as §1

[15] = test system: PPARg homodimer (NR concentration 180 nM)
Procedure, shortened: as §1

[16] = test system: PXR:RXRa (NR concentration 270 nM, RXRa partner concentration 90 nM)
Procedure, shortened: as §1

[17] = test system: PXR homodimer (NR concentration 270 nM)
Procedure, shortened: as §1

[18] = test system: RARa:RXR (NR concentration 270 nM, RXRa partner concentration 90 nM)
Procedure, shortened: as §1

[19] = test system: RARa homodimer (NR concentration 270 nM)
Procedure, shortened: as §1

[20] = test system: RARb:RXRa (NR concentration 270 nM, RXRa partner concentration 90 nM)
Procedure, shortened: as §1

AACTCTAGGTAACCAAGTTCAGTGAATGCCGAAC
PBM binding z-score [1]: 0.211 | PBM binding z-score [2]: 0.537 | PBM binding z-score [3]: 0.474 | PBM binding z-score [4]: 0.24 | PBM binding z-score [5]: 0.213 | PBM binding z-score [6]: 0.878 | PBM binding z-score [7]: 0.528 | PBM binding z-score [8]: 0.367 | PBM binding z-score [9]: -0.222 | PBM binding z-score [10]: 0.0109 | PBM binding z-score [11]: 3.59 | PBM binding z-score [12]: 2.39 | PBM binding z-score [13]: -0.137 | PBM binding z-score [14]: 0.215 | PBM binding z-score [15]: 0.0478 | PBM binding z-score [16]: 1.69 | PBM binding z-score [17]: 1.29 | PBM binding z-score [18]: 0.617 | PBM binding z-score [19]: 0.354 | PBM binding z-score [20]: 0.858

TAGCCTACGTCAGATCGGGCCAGTATACGCTATA
PBM binding z-score [1]: -0.48 | PBM binding z-score [2]: -0.971 | PBM binding z-score [3]: -0.851 | PBM binding z-score [4]: -1.01 | PBM binding z-score [5]: -0.669 | PBM binding z-score [6]: -0.78 | PBM binding z-score [7]: 0.214 | PBM binding z-score [8]: -0.86 | PBM binding z-score [9]: -0.34 | PBM binding z-score [10]: -0.771 | PBM binding z-score [11]: -1.07 | PBM binding z-score [12]: -0.466 | PBM binding z-score [13]: -1.21 | PBM binding z-score [14]: 0.256 | PBM binding z-score [15]: -1.51 | PBM binding z-score [16]: -0.718 | PBM binding z-score [17]: -1.22 | PBM binding z-score [18]: -0.618 | PBM binding z-score [19]: -1.02 | PBM binding z-score [20]: -0.507

CCGACGGGGGCATAAGGTTACCATAAGCCAGCCC
PBM binding z-score [1]: 3.27 | PBM binding z-score [2]: 4.13 | PBM binding z-score [3]: 0.249 | PBM binding z-score [4]: 4.27 | PBM binding z-score [5]: 3.6 | PBM binding z-score [6]: 3.87 | PBM binding z-score [7]: 2.48 | PBM binding z-score [8]: 3.54 | PBM binding z-score [9]: 1.17 | PBM binding z-score [10]: 2.82 | PBM binding z-score [11]: 1.29 | PBM binding z-score [12]: 2.29 | PBM binding z-score [13]: 0.647 | PBM binding z-score [14]: 0.997 | PBM binding z-score [15]: 1.67 | PBM binding z-score [16]: 2.75 | PBM binding z-score [17]: 0.496 | PBM binding z-score [18]: 3.93 | PBM binding z-score [19]: 0.379 | PBM binding z-score [20]: 2.86

TAGCCTAGGTCAGATGGGGCCAGTATACGCTATA
PBM binding z-score [1]: 2.75 | PBM binding z-score [2]: 1.56 | PBM binding z-score [3]: -0.0271 | PBM binding z-score [4]: 1.38 | PBM binding z-score [5]: -0.069 | PBM binding z-score [6]: 1.78 | PBM binding z-score [7]: 0.972 | PBM binding z-score [8]: 1.14 | PBM binding z-score [9]: 0.184 | PBM binding z-score [10]: 0.725 | PBM binding z-score [11]: 1.03 | PBM binding z-score [12]: 1.7 | PBM binding z-score [13]: -0.854 | PBM binding z-score [14]: -0.361 | PBM binding z-score [15]: 0.556 | PBM binding z-score [16]: 3.45 | PBM binding z-score [17]: -0.272 | PBM binding z-score [18]: 1.24 | PBM binding z-score [19]: -0.56 | PBM binding z-score [20]: 3.42

ACAGACAGGTGATGAAGGTAACTCATGCTATCAT
PBM binding z-score [1]: -0.264 | PBM binding z-score [2]: -0.284 | PBM binding z-score [3]: 0.081 | PBM binding z-score [4]: -0.0857 | PBM binding z-score [5]: -0.304 | PBM binding z-score [6]: 0.0179 | PBM binding z-score [7]: 0.862 | PBM binding z-score [8]: -0.0647 | PBM binding z-score [9]: 0.121 | PBM binding z-score [10]: -0.0244 | PBM binding z-score [11]: 0.199 | PBM binding z-score [12]: 0.711 | PBM binding z-score [13]: -0.0414 | PBM binding z-score [14]: -0.123 | PBM binding z-score [15]: -0.0711 | PBM binding z-score [16]: -0.216 | PBM binding z-score [17]: -0.133 | PBM binding z-score [18]: -0.118 | PBM binding z-score [19]: 0.279 | PBM binding z-score [20]: 0.221

AGAATGAGGTTATTAAGATCAGGGCATTGCGGTC
PBM binding z-score [1]: 1.9 | PBM binding z-score [2]: 1.95 | PBM binding z-score [3]: 0.705 | PBM binding z-score [4]: 1.39 | PBM binding z-score [5]: -0.0987 | PBM binding z-score [6]: 2.66 | PBM binding z-score [7]: 1.67 | PBM binding z-score [8]: 2.33 | PBM binding z-score [9]: 1 | PBM binding z-score [10]: 1.39 | PBM binding z-score [11]: 3.64 | PBM binding z-score [12]: 2.96 | PBM binding z-score [13]: 0.978 | PBM binding z-score [14]: -0.0431 | PBM binding z-score [15]: 1.27 | PBM binding z-score [16]: 1.83 | PBM binding z-score [17]: 1.83 | PBM binding z-score [18]: 1.79 | PBM binding z-score [19]: 0.408 | PBM binding z-score [20]: 1.75

GCAGACAGGTTAAACGCAGGTAACTCAGGGTGGC
PBM binding z-score [1]: 0.61 | PBM binding z-score [2]: 1.65 | PBM binding z-score [3]: -0.225 | PBM binding z-score [4]: 0.687 | PBM binding z-score [5]: -0.662 | PBM binding z-score [6]: 1.7 | PBM binding z-score [7]: 0.69 | PBM binding z-score [8]: 0.222 | PBM binding z-score [9]: -0.592 | PBM binding z-score [10]: -0.245 | PBM binding z-score [11]: 0.14 | PBM binding z-score [12]: -0.197 | PBM binding z-score [13]: -0.311 | PBM binding z-score [14]: -1.1 | PBM binding z-score [15]: -0.225 | PBM binding z-score [16]: 0.235 | PBM binding z-score [17]: -0.788 | PBM binding z-score [18]: 1.11 | PBM binding z-score [19]: -0.374 | PBM binding z-score [20]: 1.12
